The source of these data is PubChem BioAssay (NCI).

Test systems include SR leukemia; RPMI-8226 leukemia; OVCAR-8 ovarian; OVCAR-4 ovarian; SK-OV-3 ovarian; IGROV1 ovarian; OVCAR-3 ovarian; HS 578T breast; T-47D breast; BT-549 breast; MDA-MB-435 melanoma; SW-620 colon; MCF7 breast; HCT-116 colon; HCC-2998 colon; KM12 colon; NCI/ADR-RES ovarian; OVCAR-5 ovarian.
Assay in all cases: NCI-60 one-dose screen, 48 h (100 = growth as untreated, 0 = no growth, -100 = all killed)
Details in all cases: 10 µM

The structures appear in SMILES notation. This is part of a sample that, as a whole, favours compounds with a hit. Of some 83,000 tested, about 20% had one in any assay.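 Growth was measured after 48 h exposure to one concentration of compound in 96-well plates. Values under 10 count as active.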 A number with no mark means an inactive call. Active and inactive are the calls of the source.

As to `Cc1cnc(C=O)c2cccc([N+](=O)[O-])c12`, the growth with SR leukemia is 16.5%; in the assay with RPMI-8226 leukemia, 68.1%; with OVCAR-8 ovarian it was 87.3%; in the assay with OVCAR-4 ovarian, 82.1%; with SK-OV-3 ovarian, 99.6%; with IGROV1 ovarian it was 95.9%. Moreover, the growth in the assay with OVCAR-3 ovarian was 101%; in the assay with HS 578T breast it was 94.9%; in the assay on T-47D breast, 82.3%; in the assay on BT-549 breast, 88.5%; with MDA-MB-435 melanoma it was 106%; in the assay with SW-620 colon, 47.4%. In addition, the growth is 75.8% with MCF7 breast, 17.5% in the assay with HCT-116 colon, 101% in the assay on HCC-2998 colon and 99.2% in the assay with KM12 colon.

For the molecule `Cn1c(N)c(N=Cc2ccccc2)c(=O)n(C)c1=O`, the growth with SR leukemia was 96.2%; in the assay with RPMI-8226 leukemia, 108%; in the assay with OVCAR-8 ovarian it was 110%; in the assay with OVCAR-4 ovarian, 111%; with SK-OV-3 ovarian, 96.4%; with IGROV1 ovarian, 106%. The growth is 120% in the assay with OVCAR-3 ovarian; 100% in the assay on HS 578T breast; 110% in the assay on NCI/ADR-RES ovarian; 108% in the assay on T-47D breast; 102% in the assay with BT-549 breast; 114% in the assay with MDA-MB-435 melanoma. The growth is 107% with SW-620 colon; 103% in the assay on MCF7 breast; 92.8% in the assay on HCT-116 colon; 104% in the assay with HCC-2998 colon; 115% in the assay with KM12 colon.

As to `CCNC(=S)NN`, the growth was 61.6% with SR leukemia; 75.9% in the assay on RPMI-8226 leukemia; 71.1% in the assay on OVCAR-8 ovarian; 82.2% in the assay with OVCAR-4 ovarian; 104% in the assay on SK-OV-3 ovarian; 12.8% in the assay on IGROV1 ovarian. Further, the growth in the assay with OVCAR-3 ovarian was 106%; in the assay on HS 578T breast, 100%; in the assay with NCI/ADR-RES ovarian, 83.8%; in the assay on T-47D breast, 47.2%; in the assay with BT-549 breast, 117%; in the assay with MDA-MB-435 melanoma, 93.7%. Also, the growth in the assay on SW-620 colon is 83.2%; in the assay on MCF7 breast it was 5.44% (active); in the assay with HCT-116 colon it was 10.4%; with HCC-2998 colon, 94.7%; in the assay with KM12 colon it was 109%.

Consider `COc1cc(C(=O)n2nc(N)c3c(C)cc(C)nc32)cc(OC)c1OC`, for which the growth in the assay on RPMI-8226 leukemia is 59.6%; in the assay with OVCAR-8 ovarian, 84.4%; with OVCAR-5 ovarian it was 118%; with OVCAR-4 ovarian, 92.8%; in the assay with SK-OV-3 ovarian, 92.3%; with IGROV1 ovarian, 86%. Besides, the growth was 69.3% in the assay on OVCAR-3 ovarian; 83.2% in the assay with HS 578T breast; 60.8% in the assay with NCI/ADR-RES ovarian; 98.5% in the assay on T-47D breast; 79.7% with BT-549 breast; -12.7% (active) in the assay on MDA-MB-435 melanoma. The growth is 31.5% in the assay on SW-620 colon, 45.3% in the assay on MCF7 breast, 70.2% with HCT-116 colon and 95.6% in the assay with HCC-2998 colon.

`CC(=O)n1nc(C(=O)OC(C)(C)C)c2cc(F)c(F)cc21`: the growth in the assay on SR leukemia was 104%; in the assay on RPMI-8226 leukemia, 89.1%; in the assay with OVCAR-8 ovarian, 105%; in the assay on OVCAR-4 ovarian, 98.5%; with SK-OV-3 ovarian, 114%; with IGROV1 ovarian, 97.5%. Besides, the growth in the assay on OVCAR-3 ovarian was 96.8%; in the assay on HS 578T breast, 106%; with NCI/ADR-RES ovarian it was 98.3%; with T-47D breast, 104%; in the assay on BT-549 breast it was 119%; with MDA-MB-435 melanoma it was 95.9%. For the same molecule, the growth in the assay with SW-620 colon is 94.1%; in the assay on MCF7 breast, 99.2%; in the assay on HCT-116 colon, 95%; with HCC-2998 colon, 102%; in the assay with KM12 colon, 90%.

On to `COc1ccc(-c2cn[nH]c2-c2cc(OC)c(OC)c(OC)c2)cc1`, for which the growth in the assay on SR leukemia is 3.17% (active); with RPMI-8226 leukemia it was 6.58% (active); with OVCAR-8 ovarian, 22.5%; with OVCAR-4 ovarian it was 45%; with SK-OV-3 ovarian, 10.2%; in the assay with IGROV1 ovarian it was 29.4%. The growth in the assay with OVCAR-3 ovarian is -8.09% (active); in the assay with HS 578T breast, 23%; in the assay on NCI/ADR-RES ovarian it was 27.1%; in the assay with T-47D breast, 45.6%; in the assay with BT-549 breast it was -13.8% (active); with MDA-MB-435 melanoma, -19% (active). The growth with SW-620 colon was 20.5%; in the assay on HCT-116 colon, 0.33% (active); in the assay on HCC-2998 colon, 6.62% (active); in the assay with KM12 colon it was 4.39% (active).

Regarding `COc1ccc(-c2ccccc2)cc1C(=O)c1ccc(-c2ccccc2)cc1`, the growth is 23.8% in the assay on SR leukemia; 93.1% with OVCAR-8 ovarian; 87.8% in the assay on OVCAR-5 ovarian; 96.3% in the assay with OVCAR-4 ovarian; 76.6% in the assay with SK-OV-3 ovarian; 63.5% in the assay with IGROV1 ovarian. Moreover, the growth with OVCAR-3 ovarian was 60.9%; in the assay on HS 578T breast, 81.5%; with NCI/ADR-RES ovarian, 41.2%; in the assay on T-47D breast it was 85.7%; with BT-549 breast, 76.8%; in the assay on MDA-MB-435 melanoma, -7.15% (active). Further, the growth with SW-620 colon is 52.3%; with MCF7 breast, 50.6%; in the assay on HCT-116 colon, 60.8%; in the assay with HCC-2998 colon, 74.6%; in the assay with KM12 colon, 48.5%.

Regarding `COc1ccc(-c2nsc3c2NC(=O)CC3c2ccc(Cl)cc2)cc1` (centres undefined), the growth is 67.8% with SR leukemia; 72.2% with RPMI-8226 leukemia; 90.2% with OVCAR-8 ovarian; 99.8% in the assay on OVCAR-4 ovarian; 77.6% in the assay on IGROV1 ovarian; 93.2% in the assay on OVCAR-3 ovarian. Moreover, the growth was 95.3% in the assay on HS 578T breast; 81.1% in the assay on NCI/ADR-RES ovarian; 69.1% in the assay on T-47D breast; 73.5% with BT-549 breast; 81% in the assay on MDA-MB-435 melanoma; 103% with SW-620 colon. In addition, the growth in the assay with MCF7 breast is 88.4%; with HCT-116 colon, 85.8%; in the assay with HCC-2998 colon it was 93.2%; in the assay on KM12 colon, 82.7%.

Regarding `O=c1[nH]c(=O)n(C2C[C@@H](O)[C@@H](CO)O2)cc1F` (some centres undefined), the growth in the assay with SR leukemia was 25.9%; in the assay on RPMI-8226 leukemia, 59.2%; with OVCAR-8 ovarian, 30.2%; in the assay with OVCAR-4 ovarian, 39%; in the assay with SK-OV-3 ovarian, 43.6%; in the assay on IGROV1 ovarian, 43.1%. The growth in the assay with OVCAR-3 ovarian was 30.5%; in the assay with HS 578T breast it was 60.8%; in the assay on NCI/ADR-RES ovarian, 29.6%; in the assay on T-47D breast, 54.3%; in the assay on BT-549 breast it was 1.4% (active); in the assay with MDA-MB-435 melanoma, 37.1%. Also, the growth was 55.9% in the assay on SW-620 colon; 20.7% in the assay on MCF7 breast; 16.8% in the assay with HCT-116 colon; -6.77% (active) with HCC-2998 colon; 33.4% in the assay on KM12 colon.
